# Screens: PubChem BioAssay, National Center for Advancing Translational Sciences (NCATS)
# D1 antagonist: antagonists of human D1 dopamine receptor | actives 3.2% (n = 360,000) | activity change, negative = inhibition, % at 10 µM | AID 504652 | HEK293 TREx D1 cells, calcium flux, dopamine EC80; stronger effect = lower value; in the data active = activity change below about -30%; also: % is scaled to controls: 0 for no effect and ±100 for the full control effect
# Target sequence (P21728 whole entry, looked up): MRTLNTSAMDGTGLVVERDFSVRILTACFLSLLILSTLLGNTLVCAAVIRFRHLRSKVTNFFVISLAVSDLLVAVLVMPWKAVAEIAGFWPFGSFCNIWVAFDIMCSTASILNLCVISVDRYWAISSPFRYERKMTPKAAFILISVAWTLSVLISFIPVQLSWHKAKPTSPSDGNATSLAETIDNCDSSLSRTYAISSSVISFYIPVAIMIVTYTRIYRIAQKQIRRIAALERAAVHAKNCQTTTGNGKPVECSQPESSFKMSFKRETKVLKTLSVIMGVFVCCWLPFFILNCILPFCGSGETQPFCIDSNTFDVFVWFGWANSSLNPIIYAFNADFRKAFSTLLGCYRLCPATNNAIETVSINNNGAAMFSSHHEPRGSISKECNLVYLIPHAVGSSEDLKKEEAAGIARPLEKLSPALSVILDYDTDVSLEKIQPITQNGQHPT
#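 Calcium flux readout: force-coupled, inducible Hek293 Trex D1 line, cells induced overnight at 30 C with tetracycline, dye-loaded 30–90 min at RT. Antagonism scored against EC80 dopamine challenge given 180 s after compound.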
# ERG Ets-DNA blk: blocks human ERG Ets domain binding to DNA | P11308 | fluorescence polarization, His-ERG Ets domain / labelled DNA | Potency, µM (top dose mostly 76.9 µM), for inactives: top-dose FP activity, negative = inhibition, actives largely listed as inhibitors | actives 0.028% (n = 370,000) | AID 624246; active = well fitted inhibition curve with a large enough effect in the polarisation, with a control signal flat; inconclusive = small, poorly fitted or top-dose-only effect, or effect the other way, or a change in a side signal; inactive = no such curve, though single readings can be large or run the other way; the % refers to the polarisation;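 also: polarization taken with two DNA probes labelled with fluorescein and Texas red; potency is read from the fitted curve at half-maximal effect; % of control where 0% means no effect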
#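 His-tagged ERG Ets domain (1 uM in the protein solution; 300mM KCl, 50mM Tris-HCl, 1mM EDTA, 1mM DTT, pH 7.5) received compound, then a probe mix of 5 nM fluorescein-DNA and 100nM Texas-615-DNA. Fluorescence polarization was read for both dyes.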
# DRD3 agonist: activates the human D3 dopamine receptor. actives 0.58% (n = 410,000). P35462. D3R DiscoveRx beta-arrestin cells, luminescence, 90 min. max activation, %; in the data active = max activation above about 30%; also: 0% is about no effect
#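 Cells at 1500/well, incubated overnight, then treated with pinned compounds (dopamine as control) for 90 min at 37 degrees C. DiscoveRx reagent added for 30 - 60 minutes at room temperature; luminescence read.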
# D1 ag: activates the human D1 dopamine receptor; HEK293 T-REx D1 cells, calcium flux, agonist mode; activation, % at 2 µM; actives 1% (n = 360,000); in the data active = activation above about 30%; also: 0% is about no effect
#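 Agonism was scored from calcium flux recorded over 180 s (1 read/s) after pintool compound addition, following a 10-cycle baseline. Cells were inducible force-coupled HEK293 TREx D1, plated overnight at 30 C and loaded with no-wash calcium dye.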
# D1 potentiator: enhances dopamine response at the human D1 receptor; P21728; HEK293 TREx D1 cells, calcium flux, dopamine EC20 potentiation; potentiation, % at 10 µM; actives 0.036% (n = 360,000); AID 504651; in the data active = potentiation above about 30%; also: 0% is about no effect
# D3 antag: D3 dopamine receptor (human) antagonism; max response, negative = inhibition, %; P35462; actives 2.5% (n = 360,000); D3R cells, DiscoveRx beta-arrestin luminescence, antagonist mode; stronger effect = lower value; AID 652054; in the data active = max response below about -50%; inconclusive = no clear call, values can overlap the other calls; also: % is scaled to controls: 0 for no effect and ±100 for the full control effect
#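 Cells plated overnight at 1500 cells/well, then exposed to library compounds with dopamine controls for 90 minutes at 37 degrees C. DiscoveRx reagent added for 30–60 minutes at room temperature; luminescence read, quantitative HTS format.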
# * marks the source's active call; other numbers are inactive results; i = inactive; ? = inconclusive; · = no result given; ! = repeats disagree. Most compounds without a hit are left out; they make up all but 6.1% or so of the library.
SMILES,D1 antagonist,ERG Ets-DNA blk,DRD3 agonist,D1 ag,D1 potentiator,D3 antag
COC(=O)/C(C#N)=C/c1c[nH]c2ccccc12,6.0,24.9%,-11.3,1.2,-4.2,0.5
Cc1ccc(C(=O)NCCNS(=O)(=O)c2ccccc2)cn1,16.4,1.1%,3.9,5.5,-1.0,3.9
S=C(NCc1ccc(Cl)c(Cl)c1)NCc1ccco1,-17.4,-14.9%,7.4,2.4,-4.9,-14.8
O=C(CCNS(=O)(=O)c1ccccc1)OCc1nnc(-c2ccccc2)o1,6.2,-1.4%,-7.1,2.6,-0.9,-0.1
Oc1ccc(C=NNC(=S)Nc2ccc(F)cc2)c(O)c1,·,-3.4%,33.0*,·,·,27.4
COc1ccccc1N1CCN(C(CNS(=O)(=O)c2cccs2)c2cccnc2)CC1 (stereo not given),-2.2,18.7%,-6.8,1.7,-5.8,-50.1*
O=C(NCC1CCCCC1)c1cc(S(=O)(=O)N2CCCCC2)ccc1Cl,20.3,-1.6%,0.8,0.9,1.2,-9.0
CCC(C(=O)Nc1cc(F)ccc1F)n1nc(-c2cc(C)ccc2C)ccc1=O (stereo not given),2.9,-1.4%,3.4,-0.3,1.6,·
O=C(CCCN1CC=C(n2c(=O)[nH]c3ccccc32)CC1)c1ccc(F)cc1,-70.8*,-0.2%,-11.4,7.1,-3.0,-18.9
CCOc1ccc(NC(=O)c2cccc3c(=O)c4c([nH]c23)CCCC4)cc1,6.3,-1.4%,0.6,2.5,-1.6,·
CS(=O)(=O)C1=NSC2=NC(=O)/C(=C\c3ccc(OC(=O)c4ccco4)cc3)C(=N)N21,-30.5*,·,·,0.3,-8.0,·
COc1ccc(CCC(=O)OCC(=O)c2c(N)n(CC(C)C)c(=O)n(C)c2=O)cc1,-22.1,6.4%,1.9,14.7,-7.7,21.8
CCOc1ccc(C(=O)NCC(c2cccs2)N(C)C)cc1OCC (stereo not given),12.1,-2.6%,-7.3,-1.1,-7.3,-58.8*
O=C1N/C(=N/NC(=O)c2cccc3ccccc23)S/C1=C\c1ccccc1OCc1ccccc1,-6.5,-8.5%,5.6,1.2,-4.2,-58.6*
c1ccc(CN2CCN(Cc3c[nH]c4ccccc34)CC2)cc1,-16.2,1.9%,-45.5,13.7,-16.6,-59.8*
Cc1ccccc1S(=O)(=O)N1[C@@H](c2ccccc2)C(C(=O)O)=CC[C@H]1c1ccc(Cl)cc1,-12.1,0.8%,-29.6,-0.7,-6.6,-55.9*
Cc1cccc(NC(=O)C2CCN(S(=O)(=O)c3c(C)[nH]c(=O)[nH]c3=O)CC2)c1,20.0,4.8%,4.9,3.0,0.6,-5.3
C/C(=C\C(=O)c1ccccc1)Nc1ccc(Cl)c(Br)c1,·,-10.2%,3.8,·,·,-55.1*
CCN(CC)c1ccc2c(-c3ccc(S(=O)(=O)O)cc3S(=O)(=O)[O-])c3ccc(=[N+](CC)CC)cc-3oc2c1,-18.4,i,-17.8,172.3*,-3.4,0.0
Cc1ccccc1Cc1c(C)nc2c(C(=O)NCc3ccc4c(c3)OCO4)cnn2c1C,-14.9,4.8%,-21.6,4.2,-4.5,-81.3*
N=c1sccn1CC(=O)Nc1ccc(SC(F)F)cc1,-8.5,-9.0%,-26.4,46.5*,-4.9,-10.2
CC(=O)Nc1ccccc1OCCCN1CCC(C(O)(c2ccccc2)c2ccccc2)CC1,·,·,-13.9,·,·,-69.9*
CC(C)[C@H](NC(=O)c1ccc(Cl)cc1Cl)C(=O)NNc1cccc(C(=O)O)c1,·,7.5%,4.6,·,·,-3.5
O=C(NCCCN1CCCC1=O)c1ccc2c(c1)NC(=O)C(N1CCOCC1)S2 (stereo not given),7.7,10.1%,-8.4,1.4,7.0,1.7
NC(=O)c1nsc(C(=O)N(c2ccccc2)C(C(=O)NCc2ccc(F)cc2)c2ccc(O)cc2)c1N (stereo not given),5.6,-1.3%,13.9,11.7,3.1,95.1
SMILES,D1 antagonist,ERG Ets-DNA blk,DRD3 agonist,D1 ag,D1 potentiator,D3 antag
CSc1nc(=O)n(CCC#N)nc1SC,·,·,-16.1,·,·,-65.0*
COc1ccc(NC(=O)CSc2ncccc2C(=O)OC(C)C)cc1OC,-36.9*,-1.3%,13.8,25.8,-7.5,41.5
CCC(C)c1ccc(O)c(NC(=S)NC(=O)c2cccs2)c1 (stereo not given),·,·,-33.9,·,·,-25.5
COC(=O)c1c(NC(=O)CC2SC(N)=NC2=O)sc2c1CCCC2 (stereo not given),4.5,·,9.1,-0.4,2.0,10.2
O=C(CN1CCCC1)Nc1nc(-c2ccc3c(c2)CCN3C(=O)c2ccccc2F)cs1,-87.2*,-1.7%,-17.5,7.9,-8.4,0.2
O=C1C2C3C=CC(CC3)C2C(=O)N1/N=C/c1c(O)ccc2ccccc12 (stereo not given),-0.6,14.7%,4.7,1.0,-1.2,-4.7
COc1ccccc1N/C(N)=N/c1nc(C(F)(F)F)cc(=O)[nH]1,-56.9*,2.4%,6.3,4.0,-10.4,2.4
CCn1c(-c2nn(C)c(C)c2Cl)n[nH]c1=S,-14.9,-3.8%,-4.5,2.2,5.7,-8.6
CC(=O)N1c2ccc(S(=O)(=O)NCCc3cccc(C)c3)cc2CC1C (stereo not given),-14.5,9.3%,3.5,8.5,-0.7,·
CCN(CC)S(=O)(=O)c1ccc(S(=O)(=O)NCC2CCCO2)cc1 (stereo not given),-20.3,-2.3%,-16.7,2.3,-9.3,-5.5
NC(=O)C1=C[C@@H](c2ccc(C(F)(F)F)cc2)C[C@@H](OCc2ccc(CO)cc2)O1,-12.7,-5.6%,-6.6,-2.8,0.1,-55.7*
CCOC(=O)N1CCN(C(=O)c2ccc(-n3c(=S)[nH]c4ccccc4c3=O)cc2)CC1,-1.1,-9.3%,41.9*,-2.3,-5.5,13.3
Cc1ccc(C)c(NS(=O)(=O)c2cc3c4c(c2)C(C)C(=O)N4CCC3)c1 (stereo not given),·,5.6%,-18.1,-1.6,-1.4,·
COc1ccc(NC2=C(C(C)=O)C(c3ccc(OC)c(OC)c3)C(C(C)=O)C(C)(O)C2)cc1 (stereo not given),-85.9*,3.7%,-0.2,-0.4,4.5,-2.7
CCOc1ccc(/C=N/NC(=O)Cc2csc(Nc3cccc(C(F)(F)F)c3)n2)c(OCC)c1,-32.4*,-4.2%,5.4,0.1,-4.7,-2.1
COc1cccc(NC(=O)COC(=O)c2c3c(nc4ccccc24)CCC(C)C3)c1 (stereo not given),12.2,3.6%,52.8*,0.5,-3.1,33.2
O=C(CC(NS(=O)(=O)c1ccc(Cl)cc1)c1ccco1)NCc1ccco1 (stereo not given),-37.7*,-4.4%,-1.9,9.1,-4.0,-2.9
CCOC1=C2[C@H](c3ccccc3)N(S(=O)(=O)c3ccc(C)cc3)C(C(C)(C)C)[C@H]2C(C#N)(C#N)C(C#N)(C#N)C1 (stereo not given in full),·,·,6.1,·,·,9.6
COc1ccc(C)c2sc(N(CCCN(C)C)C(=O)c3ccc4c(c3)OCCO4)nc12,-21.0,-8.8%,-21.7,66.4*,-13.4,-7.8
